These results are taken from PubChem BioAssay (EPA / NIEHS).

SMILES strings stand for the structures. Where “and” joins values, the source holds several entries; their conditions need not be identical. Equal values may be shown once. The source holds several records for some structures; these can differ, active in one and inactive in another. Calls of active or inactive are those of the source. The calls were made as follows: active = hit-call score of the fitted dose curve at least 0.9, where 1 is the maximum; inactive = score below 0.9.

For orientation: AC50 means the midpoint of the concentration-response curve, whichever way the signal moves.

Read-out in this assay: Vascular cell adhesion molecule 1 (VCAM1), VCAM1 (gene 7412)
Nature of the assay: BSK_hDFCGF_VCAM1: BioMAP Diversity Plus: hDFCGF Assay for Vascular cell adhesion molecule 1 (VCAM1) Biomarker Activity (AID 2283065).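 As to AC50: VCAM-1 protein level quantified by ELISA after 24 h chemical exposure.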 Particulars: primary human foreskin fibroblasts; actives raise or lower the signal. The gist of the method: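 Primary human foreskin fibroblasts (hDFCGF system) were dosed with chemical and VCAM-1 was measured by ELISA 24 h later. Bidirectional curve fitting used DMSO as negative control and activity baseline.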
On to `O=C(O)CCCOc1ccc(Cl)cc1Cl`, for which the outcome was inactive.

Regarding `O=C(O)C(F)(F)C(F)(F)C(F)(F)C(F)(F)C(F)(F)C(F)(F)C(F)(F)F`, the result was inactive.

As for `COc1nn(CSP(=S)(OC)OC)c(=O)s1`, the outcome was inactive.

With `CC1(c2ccc(Oc3ccccc3)cc2)OC(=O)N(Nc2ccccc2)C1=O` (configuration not stated), the outcome was inactive.

In the case of `ClC1C(Cl)C(Cl)C(Cl)C(Cl)C1Cl` (configuration not stated), the result was inactive.

Consider `N#CN`, for which the outcome was inactive.

In the case of `COC(=O)c1ccccc1S(=O)(=O)NC(=O)N(C)c1nc(C)nc(OC)n1`, the result was inactive.

Take `O=C(NC(=O)c1c(F)cccc1F)Nc1ccc(OC(F)(F)C(F)OC(F)(F)F)c(Cl)c1` (configuration not stated): the result was inactive.

On to `CNC(=O)/C=C(\C)OP(=O)(OC)OC`, for which the result was inactive.

Take `O=S(=O)(O)C(F)(F)C(F)(F)C(F)(F)C(F)(F)C(F)(F)C(F)(F)C(F)(F)C(F)(F)F`: the AC50 was 20 µM (active) and 29.6 µM (active) and 30 µM (active); the result was inactive.

Consider `COc1cc(OC)nc(NC(=O)NS(=O)(=O)c2cc(NC=O)ccc2C(=O)N(C)C)n1`, for which the result was inactive.

Consider `O=C(O)COc1ccc(Cl)cc1Cl`, for which the outcome was inactive.

Regarding `CC1(C)C(C=C(Cl)Cl)C1C(=O)OC(C#N)c1ccc(F)c(Oc2ccccc2)c1` (configuration not stated), the outcome was inactive.

Turning to `CCN(CC)C(=O)SCc1ccc(Cl)cc1`, the outcome was inactive.

In the case of `Oc1cc(Cl)ccc1Oc1ccc(Cl)cc1Cl`, the AC50 was 8.72 µM (active) [middle of 4 runs].

Take `Oc1ccc(Cl)cc1Cc1ccccc1`: the concentration at half-maximal activity (AC50) was 14.5 µM (active) [middle of 7 runs].

For the molecule `C[C@H]1[C@H](c2ccc(Cl)cc2)SC(=O)N1C(=O)NC1CCCCC1`, the outcome was inactive.

As to `CC(C)(C)C(O)/C(=C\c1ccc(Cl)cc1Cl)n1cncn1` (configuration not stated), the AC50 was 31.6 µM (active).

Regarding `CCC(C)(NC(=O)c1cc(Cl)c(C)c(Cl)c1)C(=O)CCl` (configuration not stated), the AC50 was 5.49 µM (active).

Consider `COC(=O)c1ccccc1CS(=O)(=O)NC(=O)Nc1nc(OC)cc(OC)n1`, for which the result was inactive.

For `COC(=O)c1ccccc1S(=O)(=O)NC(=O)Nc1nc(C)nc(OC)n1`, the result was inactive.

Take `CC(C)OC(=O)Nc1cccc(Cl)c1`: the outcome was inactive.

For the molecule `CCOc1nc(NC)nc(NC(=O)NS(=O)(=O)c2ccccc2C(=O)OC)n1`, the outcome was inactive.

Take `O=C(Nc1ccccc1)Nc1cnns1`: the result was inactive.

As to `CNC(=O)Oc1ccccc1OC(C)C`, the result was inactive.

As for `O=[N+]([O-])c1c(Cl)c(Cl)c(Cl)c(Cl)c1Cl`, the AC50 is 20 µM (active).
